Test results taken from paper PMC5540273 (PLoS ONE, 2017).

Tested on: T1, ADCK3
T1 construct: gene CABC1
Settings: concentration: 1 μM, replicates: in singlicate; n = 1
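Further: KINOMEscan kinase panel screen.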

**Q.** With `COc1cccc(NC(=O)NCCNc2ccnc(Nc3ccc(F)cc3)n2)c1` [GSK1379879] as the molecule, how does the “%Inh” value read?
**A.** The value was 14%.

**Q.** How did the “%Inh” value turn out when `CS(=O)(=O)c1cccc(CNc2nc(Nc3ccc4c(c3)CCC(=O)N4)ncc2C(F)(F)F)c1` was run?
**A.** Its value is 0%.

**Q.** For `c1ccc(Oc2ccc(Nc3ccnc4cc(-c5ccc(CN6CCCCC6)o5)ccc34)cc2)nc1` [GW567143], which “%Inh” value is on record?
**A.** The value was 0%.

**Q.** With `COC(=O)Nc1nc2cc(Oc3ccc(NC(=O)Nc4cccc(SC)c4)cc3)ccc2[nH]1.Cl` [GW697999] as the molecule, how does the “%Inh” value read?
**A.** Its value is 0%.

**Q.** With `Nc1ncc(-c2ccc3nccc(-c4ccncc4)c3c2)cc1S(=O)(=O)N1CCCCC1` [GSK1693850] as the molecule, how does the “%Inh” value read?
**A.** The value was 65%.

**Q.** How did the “%Inh” value turn out when `Cc1ccc(-c2ccc3occ(-c4ccc(S(C)=O)cc4)c3c2)nn1` (stereo not shown) was run?
**A.** Its value is 0%.

**Q.** For `CC(C)NCC(Cc1ccccc1)NC(=O)c1cc(Br)c(-c2ccnc3[nH]ccc23)s1.Cl.Cl` (stereo not shown) [GSK1383281], which “%Inh” value is on record?
**A.** Its value is 14%.

**Q.** `Cc1ccc(Nc2ccnc(Nc3ccc(C)c(F)c3)n2)cc1O.Cl` [GW582868] was tested. Which “%Inh” value did it give?
**A.** The value was 14%.

**Q.** With `Nc1cccc(-c2ccc3c(N)n[nH]c3c2)c1` [GSK2193613] as the molecule, how does the “%Inh” value read?
**A.** Its value is 3%.

**Q.** With `CN1CCN(Cc2ccc(NC(=O)Nc3ccc(N(C)c4ccnc(Nc5ccc(CS(C)(=O)=O)cc5)n4)cc3)cc2)CC1.Cl` [GW827654] as the molecule, how does the “%Inh” value read?
**A.** Its value is 0%.

**Q.** For `Cc1ccc(NC(=O)c2ccc(Cl)c(Cl)c2)cc1-c1ccc(C(=O)Nc2ccncc2)cc1` [GSK1398460], which “%Inh” value is on record?
**A.** Its value is 9%.

**Q.** How did the “%Inh” value turn out when `CN(c1ccc(NC(=O)N2CCN(CCCN3CCOCC3)CC2)cc1)c1ccnc(Nc2ccc(CS(C)(=O)=O)cc2)n1.Cl` [GW830899] was run?
**A.** The value was 3%.

**Q.** With `CSc1ccc(NC2=C(c3ccc(Cl)cc3)C(=O)NC2=O)cc1` [SB-317658] as the molecule, how does the “%Inh” value read?
**A.** Its value is 1%.

**Q.** With `O=C(Nc1n[nH]c2nc(-c3ccccc3)ccc12)C1CC1` [SB-708999] as the molecule, how does the “%Inh” value read?
**A.** The value was 2%.

**Q.** For `COc1cc(Nc2ccnc3cc(-c4ccncc4)ccc23)cc(OC)c1OC.Cl` [GW494610], which “%Inh” value is on record?
**A.** Its value is 98.6%.

**Q.** For `Cc1ccc(O)cc1Nc1ccnc2ccc(C(C)(C)C)cc12` [GW856805], which “%Inh” value is on record?
**A.** Its value is 0%.

**Q.** How did the “%Inh” value turn out when `Cc1ccc(NC(=O)c2ccnc(N3CCCCC3)c2)cc1-c1ccc(C(=O)NCC2CC2)cc1` [GW775610] was run?
**A.** Its value is 0%.

**Q.** How did the “%Inh” value turn out when `Cc1cc(-c2ccnc(Nc3cccc(C#N)c3)n2)cc(C)c1O` [GSK1440913] was run?
**A.** The value was 35%.

**Q.** With `Cl.Cl.NCC(NC(=O)c1cc(-c2cccnc2)c(-c2ccnc3[nH]ccc23)s1)c1ccccc1` (stereo not shown) [GSK1323434] as the molecule, how does the “%Inh” value read?
**A.** Its value is 97.5%.

**Q.** `COc1ccc(C2=C(Nc3cccc(O)c3)C(=O)NC2=O)cc1` [SB-390766] was tested. Which “%Inh” value did it give?
**A.** The value was 0%.

**Q.** How did the “%Inh” value turn out when `COC(=O)Nc1nc2ccc(Oc3ccc(NC(=O)Nc4cc(C(F)(F)F)ccc4F)cc3)cc2[nH]1.Cl` [GW654607] was run?
**A.** Its value is 1%.

**Q.** Which “%Inh” value does the source give for `O=C(Nc1n[nH]c2nc(-c3cccc(O)c3)ccc12)C1CC1` [SB-711805] here?
**A.** Its value is 0%.

**Q.** With `N#Cc1cnc2cc(-c3cnc(CNCCN4CCOCC4)s3)ccc2c1Nc1ccc(Oc2ccccc2)cc1` [GW664114] as the molecule, how does the “%Inh” value read?
**A.** The value was 0%.

**Q.** With `CN(C)CCNS(=O)(=O)c1ccc(-c2ccnc3[nH]ccc23)cc1` [GSK977620] as the molecule, how does the “%Inh” value read?
**A.** Its value is 10%.

**Q.** Which “%Inh” value does the source give for `CN(C)c1ncnc2nc[nH]c12` [SKF-31736] here?
**A.** Its value is 0%.

**Q.** For `COc1ccc(NC(=O)c2ccoc2)cc1-c1ccc(C(=O)NCC2CC2)cc1` [GW810437], which “%Inh” value is on record?
**A.** Its value is 0%.

**Q.** For `O=C(Nc1c(F)cccc1F)c1cc(C(=O)c2ccccc2F)c[nH]1` [GSK1326180], which “%Inh” value is on record?
**A.** Its value is 11%.

**Q.** Which “%Inh” value does the source give for `Cn1cc(-c2cnc(N)c3c(-c4ccc5c(c4)CCN5C(=O)Cc4ccccc4)csc23)cn1` [GSK2593074] here?
**A.** Its value is 7%.

**Q.** How did the “%Inh” value turn out when `O=C(O)C(F)(F)F.O=c1[nH]ccc2nc(N[C@@H]3CCNC3)nc(Nc3cc(Cl)cc(Cl)c3)c12` [GSK2188764] was run?
**A.** Its value is 25%.

**Q.** Which “%Inh” value does the source give for `CN(c1ccc(NC(=O)Nc2cccc(Cl)c2)cc1)c1ccnc(N)n1.Cl` [GW830707] here?
**A.** Its value is 0%.

**Q.** Which “%Inh” value does the source give for `Cn1cc(-c2ccc3c(c2)CCN3C(=O)Cc2cc(F)cc(F)c2F)c2c(N)ncnc21` [GSK2634140] here?
**A.** Its value is 6%.

**Q.** How did the “%Inh” value turn out when `CC(C)(C)c1ccc(C(=O)Nc2cn3cc(-n4ccnc4)ccc3n2)cc1` was run?
**A.** The value was 2%.

**Q.** Which “%Inh” value does the source give for `CC(C)c1nc(-c2cccc(NS(=O)(=O)c3c(F)cccc3F)c2)c(-c2ccnc(Nc3ccc(N4CCOCC4)nc3)n2)s1.Cl` [GSK1723980] here?
**A.** Its value is 100%.

**Q.** Which “%Inh” value does the source give for `O=C1NC(=O)C(c2ccccc2Cl)=C1Nc1cccc(Cl)c1` [SB-342409] here?
**A.** The value was 20%.
